Measured values from PubChem BioAssay (NCATS).
Inconclusive results are not listed. Activity calls are given as the source filed them. Calls follow the shape of the dose curve; as a rule, active = well fitted inhibition curve with a large enough effect; inconclusive = small, poorly fitted or top-dose-only effect; inactive = flat fitted curve, though single readings scatter.

Experiment: Primary qHTS for inhibitors of nuclear receptor binding SET domain protein 2 (NSD2) in an isogenic RCH-ACV NSD2 p.E1099K mutant (9B) (AID 1645876); also: nearly all actives have a fitted effect of over 70% in size
Details: RCH-ACV (leukaemia line) NSD2 E1099K (9B) viability, CellTiter-Glo, 72 h; series mostly up to 44.9 µM; activity change, negative = viability loss: at the top concentration
% is scaled to controls: 0 for no effect and ±100 for the full control effect; potency is read from the fitted curve at half-maximal effect.

Compound | activity change, negative = viability loss | Potency | outcome
CCS(=O)(=O)c1ccc(OC)c(C(=O)OC)c1 | 5.13% (inactive) | – | –
CC(C)(C)C(=O)OCOC(=O)C1N2C(=O)CC2S(=O)(=O)C1(C)C (stereo not drawn) | -7.39% (inactive) | – | –
O=C1CC2(CCCC2)CC(=O)N1CCNCC1COc2ccccc2O1 (stereo not drawn) | -10.3% (inactive) | – | –
O=C(O)Cn1c(=O)n(Cc2ccc(Br)cc2F)c(=O)c2ccc(Cl)cc21 | -9.88% (inactive) | – | –
CC(C)C(C)(C)C(C)(C)C(C)(C)S | -4.55% [at 91.9 µM] (inactive) | – | –
CCCCCCn1c(=O)c2c(ncn2C)n(C)c1=O | 4.89% (inactive) | – | –
CC(C)(C)C1CCC(CC2=C(O)c3ccccc3C(=O)C2=O)CC1 (stereo not drawn) | – | 7500 nM (active) | –
CCOc1ccccc1OCC1CNCCO1 (stereo not drawn) | – | – | inactive
O=C(CCCl)NCc1ccccc1 | -8.22% (inactive) | – | –
COC(=O)/C=C(/C)N | 2.41% (inactive) | – | –
Nc1ccc2c(c1)CN1C(=O)c3ccccc3C1=N2 | – | 7310 nM (active) | –
O=C1Cc2cc(Cl)ccc2N1 | – | – | inactive
CC(C)(C)c1ccc(C(=O)CCCCl)cc1 | -6.3% (inactive) | – | –
O=C(Oc1ccccc1)c1cccc(C(=O)Oc2ccccc2)c1 | 7% [at 91.9 µM] (inactive) | – | –
Nc1ccc(C(=O)N2CC3CC(CN(Cc4ccccc4)C3)C2)cc1 | 2.11% (inactive) | – | –
CC(C)(C)c1ccc(O)c(O)c1 | – | 2170 nM (active) | –
CC1(C)OC(=O)Nc2ccc(Br)cc21 | -1.46% (inactive) | – | –
Nc1ccc(C(=O)OCC(O)CO)cc1 (stereo not drawn) | 1.29% (inactive) | – | –
CC(COc1ccccc1)NN (stereo not drawn) | -10.2% (inactive) | – | –

Compound | activity change, negative = viability loss | Potency | outcome
Cc1cc(O)c(C)c(C)c1O | – | – | inactive
CCCc1ncc(C(=O)O)s1 | – | – | inactive
CC(NN)c1ccccc1 (stereo not drawn) | 7.52% [at 17.3 µM] (inactive) | – | –
CC(=O)O[C@H]1CC[C@@]2(C)C(=CC[C@@H]3[C@@H]2CC[C@]2(C)C(C(C)=O)=CC[C@@H]32)C1 | – | – | inactive
CCCCCCCCCCCC[N+](C)(C)Cc1ccccc1 | – | 473 nM (active) | –
NC(=O)COCCN1CCN(C(c2ccccc2)c2ccc(Cl)cc2)CC1 (stereo not drawn) | -5.44% (inactive) | – | –
COc1cc2c(cc1OC)CN(C(=O)[C@H](C)N[C@@H](CCc1ccccc1)C(=O)O)[C@H](C(=O)O)C2 | 8.34% (inactive) | – | –
CCCCCCCCCCCCCCCCCCN(C)C | 0.366% (inactive) | – | –
CN1Cc2cc(C(=O)N3CCC(C4CCNCC4)CC3)ccc2NC(CC(=O)O)C1=O (stereo not drawn) | 6.76% (inactive) | – | –
O=C1CCCc2c(O)cccc21 | -16.4% (inactive) | – | –
O=C(O)c1ccc(OCCN2CCCCC2)cc1 | – | – | inactive
CCOc1ncc(F)c(=O)[nH]1 | 5.94% (inactive) | – | –
COC(=O)c1cc(Cl)c(NC(C)=O)cc1OC | 8.24% (inactive) | – | –
O=C1CC2(CCCC2)CC(=O)N1 | – | – | inactive
CSc1ccc(/C=C2/C(C)=C(CC(=O)O)c3cc(F)ccc32)cc1 | -17.4% (inactive) | – | –
Cc1coc2ccccc2c1=O | 8.59% (inactive) | – | –
CCN(CC)CC(=O)Oc1ccc(NC(C)=O)cc1 | – | – | inactive
CCCCOC(=O)CCCCCCCCC(=O)OCCCC | – | – | inactive
Cc1nc(N)nc(N)c1-c1ccc(Cl)c(Cl)c1 | – | 266 nM (active) | –
